Among the data in PubChem BioAssay (NCATS) are Potency and outcome values, retold here.

A short description of assay [1]: Primary qHTS for inhibitors of SARS-S pseudo-typed particle cell entry (AID 1479145; further: nearly all actives have a fitted effect of over 45% in size; further: potency means the concentration at half of the fitted maximal effect). (In general: In qHTS, concentration-response curves come from the screen itself.)
Assay [2] can be described thus: Primary qHTS for Huh7 cytotoxicity: counterscreen for inhibitors of MERS-S pseudotyped particle cell entry (AID 1479147).
Assay [3] is described as follows: Primary qHTS for inhibitors of MERS-S pseudo-typed particle cell entry (AID 1479149). Further: nearly all actives have a fitted effect of over 60% in size.
Assay [4] can be described thus: Primary qHTS for Vero E6 cytotoxicity: counterscreen for inhibitors of SARS-S pseudo-typed particle cell entry (AID 1479150).
Assay [5] has as its target Single-stranded DNA cytosine deaminase (Homo sapiens) (UniProt Q9GZX7). Briefly: Validation qHTS assay for inhibitors of Activation Induced Cytidine Deaminase (AID): AID signal (AID 1347429; active means well fitted curve in the direction sought with a large enough effect; an effect the other way counts as inactive or inconclusive). In a few lines: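 Steps: dispense AID with UDG; pin-transfer compound up to 114 uM final; add DJC20/DJC23 substrate and hold 4 hr at room temperature; add NaOH, hold 30 min; read FRET signal (540/590 nm).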

The target of assay [6] is Calcium and integrin-binding protein 1 (Homo sapiens) (UniProt Q99828). Briefly: Validation qHTS for Identification of Calcium Integrin Binding protein 1 (CIB1) Competitor (AID 1508618; active means well fitted curve in the direction sought with a large enough effect; an effect the other way counts as inactive or inconclusive). In a few lines: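 In this qHTS validation, the LOPAC set (up to 114 uM) was tested for blocking CIB1 binding to a fluorescein-tagged alphaIIb peptide, with FP detection at 480/540 nm.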
Calcium and integrin-binding protein 1 (Homo sapiens), sequence (Q99828 whole entry, looked up): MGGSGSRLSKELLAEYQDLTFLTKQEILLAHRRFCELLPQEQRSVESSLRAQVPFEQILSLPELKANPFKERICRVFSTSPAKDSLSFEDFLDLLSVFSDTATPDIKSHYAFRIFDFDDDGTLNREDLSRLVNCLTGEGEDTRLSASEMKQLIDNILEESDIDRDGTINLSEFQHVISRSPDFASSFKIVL

A short description of assay [7]: Primary qHTS for inhibitors of La Crosse Virus (LACV) - induced cell death in SH-SY5Y cells (AID 1508616; active means well fitted curve in the direction sought with a large enough effect; an effect the other way counts as inactive or inconclusive;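 further: top concentration of the series differs between compounds; higher means more rescue of cells from virus-induced death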). In a few lines:
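SH-SY5Y, 6000 cells/well; cpd via pin tool in DMSO; LACV 0.01 MOI; 6 d 37C 5% CO2; ATPLite, 5 min RT; luminescence normalized to ±virus DMSO controls.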

Assay [8] in a line: Confirmatory qHTS for VERO E6 Cytotoxicity Assay: Counterscreen for SARS-CoV-2 CPE Assay (AID 1508605). Further: series mostly up to about 20 µM; nearly all actives have a fitted effect of over 60% in size.

Values without a mark were called inactive. Results filed as inconclusive are left out. Active and inactive are the calls of the source. Unless noted, the call rests on the fitted dose curve.

Single-stranded DNA cytosine deaminase (Homo sapiens), sequence (Q9GZX7 whole entry, looked up): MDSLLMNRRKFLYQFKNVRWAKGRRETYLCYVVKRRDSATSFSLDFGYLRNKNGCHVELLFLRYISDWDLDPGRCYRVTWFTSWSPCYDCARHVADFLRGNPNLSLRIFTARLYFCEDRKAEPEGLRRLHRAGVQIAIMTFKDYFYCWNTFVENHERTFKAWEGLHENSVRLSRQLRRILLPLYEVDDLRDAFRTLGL

Consider `CCOC(=O)C1=C(C)NC(C)=C(C(=O)OC)C1c1cccc([N+](=O)[O-])c1` (stereo not given), for which the Potency entry in assay [1], in assay [2], in assay [3] and in assay [4] was “inactive” in each case.

For `NC(=O)c1ccc([N+](=O)[O-])cc1Cl`, the Potency result in assay [1], in assay [2], in assay [3] and in assay [4] was “inactive” throughout.

Take `CC(C)c1cccc(C(C)C)c1O`: the outcome in assay [5] and in assay [6] was inactive. For the same compound, the Potency entry in assay [1], in assay [2], in assay [3] and in assay [4] was “inactive” each time.

In the case of `CC(NC(C)(C)C)C(=O)c1cccc(Cl)c1` (stereo not given), the outcome in assay [5], in assay [7] and in assay [6] was inactive. Also, the Potency result in assay [1], in assay [2], in assay [3] and in assay [4] was “inactive” in each case.

In the case of `Cc1ncsc1CCCl`, the compound was classed as inactive in assay [5], in assay [7] and in assay [6]. The Potency result in assay [1], in assay [2], in assay [3] and in assay [4] was “inactive” each time.

Regarding `O=c1[nH]c(=O)n([C@H]2CCCO2)cc1F`, the Potency result in assay [1], in assay [2], in assay [3] and in assay [4] was “inactive” each time.

Consider `CCC1(c2ccc(N)cc2)CCC(=O)NC1=O` (stereo not given), for which the call in assay [5], in assay [7] and in assay [6] was inactive. Moreover, the Potency result in assay [1], in assay [2], in assay [3] and in assay [4] was “inactive” in each case.

For the compound `Cc1ccsc1/C=C/C1=NCCCN1C`, the Potency entry in assay [1], in assay [2], in assay [3] and in assay [4] was “inactive” each time.

Consider `O=c1[nH]oc2c1CCNC2`, for which the call in assay [5], in assay [7] and in assay [6] was inactive.

Regarding `CC(C)(C)NCC(O)c1ccccc1Cl` (stereo not given), the call in assay [5] and in assay [6] was inactive. Also, the Potency result in assay [1], in assay [2], in assay [3] and in assay [4] was “inactive” throughout.

Take `NS(=O)(=O)c1cc2c(cc1Cl)NC(C(Cl)Cl)NS2(=O)=O` (stereo not given): the Potency entry in assay [1], in assay [2], in assay [3] and in assay [4] was “inactive” each time.

Turning to `Cc1ccc(C(=O)C(=O)O)cc1C`, the Potency result in assay [1], in assay [2], in assay [3] and in assay [4] was “inactive” in each case.

Regarding `NCCc1ccc(O)cc1`, the compound was classed as inactive in assay [5], in assay [7] and in assay [6].

For `O=C(O)CCCc1ccc(N(CCCl)CCCl)cc1`, the call in assay [5] and in assay [7] was inactive. The Potency entry in assay [2], in assay [3] and in assay [4] was “inactive” throughout.

In the case of `COc1ccc2c(c1OC)C(=O)O[C@H]2[C@@H]1c2cc3c(cc2CCN1C)OCO3`, the outcome in assay [5] and in assay [6] was inactive. The Potency entry in assay [1], in assay [2], in assay [3] and in assay [4] was “inactive” in each case.

`Cn1c(=O)c2[nH]cnc2n(C)c1=O`: the Potency result in assay [1], in assay [2], in assay [3] and in assay [4] was “inactive” in each case.

Consider `CC(C)N(CCC(C(N)=O)(c1ccccc1)c1ccccn1)C(C)C` (stereo not given), for which the call in assay [5], in assay [7] and in assay [6] was inactive. Further, the Potency entry in assay [2], in assay [3] and in assay [4] was “inactive” throughout.

Regarding `CN1C(=O)CCS(=O)(=O)C1c1ccc(Cl)cc1` (stereo not given), the result in assay [5] and in assay [6] was inactive. The Potency result in assay [1], in assay [2] and in assay [4] was “inactive” throughout.

`C=C(C)[C@H]1CN[C@H](C(=O)O)[C@H]1CC(=O)O`: the compound was called inactive in assay [5] and in assay [6]. The Potency entry in assay [1], in assay [2], in assay [3] and in assay [4] was “inactive” each time.

For the compound `CC(C)=CCC/C(C)=C/CC/C(C)=C/CCC(=O)OC/C=C(\C)CCC=C(C)C`, the Potency entry in assay [1], in assay [2] and in assay [3] was “inactive” each time.

Regarding `CC(=O)Oc1cccc(O)c1`, the Potency result in assay [1], in assay [2], in assay [3] and in assay [4] was “inactive” in each case.

As to `CN[C@@H]1[C@H](O)[C@H](NC)[C@H]2O[C@@]3(O)C(=O)C[C@@H](C)O[C@H]3O[C@@H]2[C@H]1O`, the Potency result in assay [1], in assay [2], in assay [3] and in assay [4] was “inactive” throughout.

For the compound `CC(=O)OCC(=O)[C@@]1(O)[C@H](OC(C)=O)C[C@H]2[C@@H]3CCC4=CC(=O)C=C[C@]4(C)[C@@]3(F)[C@@H](O)C[C@@]21C`, the Potency result in assay [1], in assay [2], in assay [3] and in assay [4] was “inactive” throughout.

Consider `CCc1cc(C(N)=S)ccn1`, for which the Potency result in assay [1], in assay [2], in assay [3] and in assay [4] was “inactive” in each case.

For `CN(C)C(=O)COC(=O)Cc1ccc(OC(=O)c2ccc(N=C(N)N)cc2)cc1`, the Potency result in assay [1], in assay [2], in assay [3] and in assay [4] was “inactive” each time.

For the compound `CCCCCCCCCCCCCCCCO`, the Potency entry in assay [1], in assay [2], in assay [3] and in assay [4] was “inactive” throughout.

Regarding `Cc1cnc(NC(=O)C2=C(O)c3ccccc3S(=O)(=O)N2C)s1`, the Potency entry in assay [1], in assay [2] and in assay [3] was “inactive” each time.

For `CC(C)(C)NCC(O)COc1ccccc1OCC1CCCO1` (stereo not given), the Potency entry in assay [1], in assay [2], in assay [3] and in assay [4] was “inactive” throughout.

With `CC[C@@]1(O)C(=O)OCc2c1cc1n(c2=O)Cc2c-1nc1ccccc1c2/C=N/OC(C)(C)C`, the Potency entry in assay [1], in assay [2] and in assay [3] was “inactive” throughout.

On to `Oc1cccc(O)c1`, for which the Potency result in assay [1], in assay [2], in assay [3] and in assay [4] was “inactive” in each case.

As for `CC(=O)NCc1c(I)c(NC(C)=O)c(I)c(C(=O)O)c1I`, the Potency entry in assay [1], in assay [2], in assay [3] and in assay [4] was “inactive” in each case.

Regarding `O=P1(N(CCCl)CCCl)NCCCO1` (stereo not given), the compound was classed as inactive in assay [5] and in assay [6]. In addition, the Potency result in assay [1], in assay [2], in assay [3] and in assay [4] was “inactive” throughout.

In the case of `COc1cccc2c1C(=O)c1c(O)c3c(c(O)c1C2=O)C[C@@](O)(C(=O)CO)C[C@@H]3O[C@H]1C[C@H](N)[C@@H](O)[C@H](C)O1`, the Potency in assay [1] is 10 µM (active).

In the case of `Cc1oc(=O)oc1CN1CCN(c2cc3c(cc2F)c(=O)c(C(=O)O)c2n3C(C)S2)CC1` (stereo not given), the Potency result in assay [1], in assay [2], in assay [3] and in assay [4] was “inactive” each time.

As for `O=C(CCCN1CCC2(CC1)C(=O)NCN2c1ccccc1)c1ccc(F)cc1`, the result in assay [5] and in assay [6] was inactive. Further, the Potency entry in assay [1] and in assay [8] was “inactive” each time.
